± gives the standard deviation of the averaged measurements.
Experiments:
Test in all cases: cell viability (% of vehicle); higher = less cytotoxic
Details in all cases: 10 µM; 72 h
HCI01 = system: HCI01 (cells of a triple-negative basal-like breast cancer xenograft)
HCI03 = system: HCI03 (cells of an ER-positive luminal breast cancer xenograft)
HCI09 = system: HCI09 (cells of a triple-negative luminal androgen receptor type breast cancer xenograft)
HCI11 = system: HCI11 (cells of an ER-positive luminal breast cancer xenograft)
HCI13 = system: HCI13 (cells of an ER-positive luminal breast cancer xenograft)
HCI16 = system: HCI16 (cells of a triple-negative basal-like breast cancer xenograft)
UCD52 = system: UCD52 (cells of a triple-negative basal-like breast cancer xenograft)
WHIM2 = system: WHIM2 (cells of a triple-negative basal-like breast cancer xenograft)
WHIM30 = system: WHIM30 (cells of a triple-negative basal-like breast cancer xenograft)
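Note: PDX cells carrying CMV promoter-driven luciferase, viability read as total photon flux per second by IVIS imaging following D-luciferin, vehicle control 0.1% DMSO.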

| Compound | cell viability (HCI01) | cell viability (HCI03) | cell viability (HCI09) | cell viability (HCI11) | cell viability (HCI13) | cell viability (HCI16) | cell viability (UCD52) | cell viability (WHIM2) | cell viability (WHIM30) |
| --- | --- | --- | --- | --- | --- | --- | --- | --- | --- |
| CC1C(NC(=O)C(=NOC(C)(C)C(=O)O)c2csc(N)n2)C(=O)N1S(=O)(=O)O (stereo not given) [Aztreonam] | 104 ± 4.2 | 113 | 96.5 ± 6.8 | 109 | 118 ± 15 | 114 | 95.9 ± 3 | 84.4 ± 8.5 | 123 ± 30 |
| Cc1c(F)cc(C(=O)NC2CC2)cc1-c1ccc(C(=O)NCC(C)(C)C)cn1 [Losmapimod] | 84 ± 16 | 91.4 | 84.4 ± 21 | 60 | 71 ± 2.2 | 81.6 | 58.1 ± 1.8 | 76.5 ± 16 | 101 ± 6.2 |
| CC1(C(=O)[O-])CCC2(C)CCC3(C)C(=CC(=O)C4C5(C)CCC(OC(=O)CCC(=O)[O-])C(C)(C)C5CCC43C)C2C1.[Na+].[Na+] (stereo not given) [Carbenoxolone disodium] | 84.3 ± 8 | 122 | 89.2 ± 4.5 | 103 | 129 ± 87 | 108 | 82.3 ± 1.7 | 108 ± 11 | 97.9 ± 2.5 |
| CC(CN1CC(=O)NC(=O)C1)N1CC(=O)NC(=O)C1.Cl (stereo not given) [Dexrazoxane HCl (ICRF-187, ADR-529)] | 64.8 ± 50 | 134 | 107 ± 3.7 | 97.9 | 96.3 ± 1.9 | 84.2 | 96.1 ± 14 | 70.2 ± 19 | 114 ± 1.9 |
| Cc1c(O)c(=O)ccn1C [Deferiprone] | 81 ± 3.5 | 102 | 83.6 ± 14 | 77.1 | 93 ± 5.8 | 102 | 85.8 ± 1.6 | 144 ± 12 | 89.2 ± 3.3 |
| OCC1OC(OC2(CCl)OC(CCl)C(O)C2O)C(O)C(O)C1Cl (stereo not given) [Sucralose] | 112 ± 2.4 | 128 | 91.4 ± 5.3 | 89.1 | 70 ± 4.5 | 140 | 70.9 ± 6.8 | 124 ± 30 | 110 ± 7.1 |
| O=C1NC(=O)[C@@H](c2c[nH]c3ccccc23)[C@H]1c1cn2c3c(cccc13)CCC2 [Tivantinib (ARQ 197)] | 161 ± 20 | 81 | 51.5 ± 4.9 | 111 | 43.6 ± 9.6 | 125 | 81.8 ± 4.7 | 107 ± 11 | 147 ± 26 |
| CCCCOc1cc(C(=O)NCCN(CC)CC)c2ccccc2n1 [Dibucaine] | 94.3 ± 30 | 158 | 95.5 ± 9.9 | 93.9 | 135 ± 2 | 135 | 81.16 ± 0.71 | 95.1 ± 14 | 89.012 ± 0.00099 |
| COc1ccc2c(c1)C(=O)N(CCc1ccc(S(=O)(=O)NC(=O)NC3CCCCC3)cc1)C(=O)C2(C)C [Gliquidone] | 89.2 ± 83 | 109 | 68.4 ± 19 | 91.4 | 94.6 ± 23 | 142 | 93.5 ± 11 | 130 ± 20 | 137 ± 19 |
| CC(C)OC(=O)C(C(=O)OC(C)C)=C1SC=CS1 [Malotilate] | 108 ± 12 | 84.3 | 90.2 ± 13 | 90.9 | 89.8 ± 3.1 | 75.5 | 89.5 ± 2.4 | 75.6 ± 17 | 97.9 ± 4 |
| O=C(CCCN1CC=C(n2c(=O)[nH]c3ccccc32)CC1)c1ccc(F)cc1 [Droperidol] | 108 ± 23 | 106 | 84.4 ± 9.8 | 97.5 | 113 ± 20 | 107 | 93.1 ± 5.3 | 96.6 ± 20 | 100 ± 2.3 |
| CC(=O)[N-]S(=O)(=O)c1ccc(N)cc1.[Na+] [Sulfacetamide Sodium] | 98.2 ± 1.3 | 86.1 | 87.3 ± 15 | 104 | 96.8 ± 5.9 | 79.7 | 72.9 ± 1.1 | 85.757 ± 0.01 | 109 ± 3.1 |
| Cc1cccc(-c2nn3c(c2-c2ccnc4ccc(C(N)=O)cc24)CCC3)n1 | 117 ± 2.1 | 90.1 | 115 ± 56 | 98.7 | 56.3 ± 6.4 | 89.8 | 73.1 ± 3.3 | 147 ± 41 | 111 ± 3 |
| CC(C)NCC(O)COc1cccc2ccccc12.Cl (stereo not given) [Propranolol HCl] | 109.73 ± 0.067 | 104 | 100 ± 15 | 84.5 | 97.8 ± 24 | 96.6 | 83.3 ± 4.4 | 83.3 ± 16 | 108 ± 7.8 |
| O=S(=O)([O-])Oc1ccc(C(c2ccc(OS(=O)(=O)[O-])cc2)c2ccccn2)cc1.[Na+].[Na+] [Sodium Picosulfate] | 103 ± 33 | 119 | 102 ± 6 | 86.7 | 116 ± 6.3 | 117 | 90.71 ± 0.14 | 91.2 ± 20 | 101 ± 5.3 |
| CC(C(=O)O)c1ccc2c(c1)Cc1cccnc1O2 (stereo not given) [Pranoprofen] | 113 ± 13 | 128 | 93.6 ± 16 | 78.6 | 123 ± 16 | 125 | 98.8 ± 19 | 110 ± 3.3 | 111 ± 22 |
| CCOC(=O)C(CCc1ccccc1)NC(C)C(=O)N1C(=O)N(C)CC1C(=O)O.Cl (stereo not given) [Imidapril HCl] | 105 ± 8.3 | 113 | 99.8 ± 7.1 | 102 | 126 ± 1.4 | 94.2 | 78 ± 3.8 | 105 ± 3.3 | 104 ± 10 |
| CC(=O)OCC(=O)C1(O)CCC2C3CCC4=CC(=O)CCC4(C)C3C(=O)CC21C (stereo not given) [Cortisone acetate] | 119 ± 17 | 130 | 119 ± 47 | 105 | 96.1 ± 13 | 140 | 106 ± 31 | 112 ± 19 | 119 ± 6.2 |
| Nc1ccn(C2OC(CO)C(O)C2O)c(=O)n1 (stereo not given) [Cytidine] | 101 ± 36 | 131 | 98.9 ± 9.3 | 105 | 87.1 ± 7 | 122 | 92.5 ± 19 | 108 ± 18 | 146 ± 29 |
| CCC1OC(=O)C(C)C(OC2CC(C)(OC)C(O)C(C)O2)C(C)C(OC2OC(C)CC(N(C)C)C2O)C(C)(O)CC(C)C2NC(COCCOC)OC(C2C)C1(C)O (stereo not given) [Dirithromycin] | 143 ± 72 | 117 | 89.5 ± 16 | 94 | 76.3 ± 11 | 103 | 81.8 ± 15 | 90.6 ± 12 | 92.4 ± 3.8 |

| Compound | cell viability (HCI01) | cell viability (HCI03) | cell viability (HCI09) | cell viability (HCI11) | cell viability (HCI13) | cell viability (HCI16) | cell viability (UCD52) | cell viability (WHIM2) | cell viability (WHIM30) |
| --- | --- | --- | --- | --- | --- | --- | --- | --- | --- |
| O=N[O-].[Na+] [Sodium Nitrite] | 104 ± 6.4 | 95.5 | 90.5 ± 4.7 | 91.5 | 55.8 ± 2.9 | 108 | 84 ± 5.8 | 114 ± 17 | 116 ± 21 |
| COc1cc(Nc2ncc(F)c(Nc3ccc4c(n3)N(COP(=O)([O-])[O-])C(=O)C(C)(C)O4)n2)cc(OC)c1OC.[Na+].[Na+] [R788 disodium] | 86.4 ± 12 | 76.8 | 95.4 ± 11 | 86.8 | 86.4 ± 11 | 64.5 | 58 ± 4 | 79.4 ± 16 | 91.9 ± 3.2 |
| CC(O)(P(=O)(O)O)P(=O)(O)O [Etidronate] | 94.3 ± 15 | 96.6 | 94.9 ± 14 | 85.2 | 107.1 ± 0.89 | 92.3 | 75 ± 5.3 | 150 ± 2.7 | 111 ± 11 |
| CCC(=C(CC)c1ccc(O)cc1)c1ccc(O)cc1 [Diethylstilbestrol] | 59.1 ± 40 | 95.7 | 61.4 ± 39 | 75.5 | 41 ± 12 | 107 | 78.3 ± 8.4 | 116 ± 51 | 83.8 ± 11 |
| Cc1cnc(NC(=O)C2=C(O)c3ccccc3S(=O)(=O)N2C)s1 [Meloxicam (Mobic)] | 104 ± 10 | 125 | 96.1 ± 18 | 102 | 124 ± 5 | 88.8 | 80.5 ± 6.5 | 94 ± 12 | 81.3 ± 13 |
| Cc1onc(-c2ccccc2)c1-c1ccc(S(N)(=O)=O)cc1 [Valdecoxib] | 126 ± 28 | 126 | 85.3 ± 11 | 98 | 109 ± 1.1 | 99.8 | 74 ± 11 | 95.5 ± 4.2 | 78.92 ± 0.35 |
| Cc1ccnc2c1NC(=O)c1cccnc1N2C1CC1 [Nevirapine] | 112 ± 2.5 | 105 | 122 ± 49 | 113 | 96.5 ± 3.9 | 96 | 96.8 ± 6.9 | 93.1 ± 23 | 130 ± 5.6 |
| CCOC(=O)C1=C(C)NC(C)=C(C(=O)OC)C1c1cccc([N+](=O)[O-])c1 (stereo not given) [Nitrendipine] | 111 ± 10 | 123 | 93.6 ± 17 | 112 | 104 ± 0.32 | 90.2 | 80.15 ± 0.7 | 95.6 ± 22 | 97.2 ± 5.3 |
| CCN1CCN(c2cc3c(cc2F)c(=O)c(C(=O)O)cn3C2CC2)CC1 [Enrofloxacin] | 105 ± 14 | 106 | 99.9 ± 18 | 91.8 | 121 ± 8.5 | 111 | 124 ± 5.2 | 130 ± 18 | 80.5 ± 6.2 |
| CC(=O)Nc1ccc(O)cc1 [Acetaminophen] | 93.9 ± 24 | 101 | 98.4 ± 7.2 | 80.4 | 116 ± 14 | 126 | 102 ± 6.9 | 92.71 ± 0.48 | 97.4 ± 3.5 |
| CCC1(O)CC2CN(CCc3c([nH]c4ccccc34)C(C(=O)OC)(c3cc4c(cc3OC)N(C)C3C(O)(C(=O)OC)C(OC(C)=O)C5(CC)C=CCN6CCC43C65)C2)C1 (stereo not given) [vinblastine] | 123 ± 3.3 | 91.1 | 45.7 ± 42 | 96.2 | 37.6 ± 3.4 | 164 | 68 ± 10 | 80.7 ± 22 | 124 ± 17 |
| CC(C)NCC(O)c1ccc(O)c(O)c1.Cl (stereo not given) [Isoprenaline HCl] | 95.7 ± 15 | 108 | 87.2 ± 13 | 90.3 | 76.2 ± 2 | 122 | 91.9 ± 9.1 | 77.2 ± 5.8 | 113 ± 7.1 |
| C=C1c2cccc(O)c2C(O)=C2C(=O)C3(O)C(O)=C(C(N)=O)C(=O)C(N(C)C)C3C(O)C12.Cl (stereo not given) [Methacycline HCl] | 114 ± 4.2 | 128 | 104 ± 5.9 | 81.8 | 140 ± 12 | 158 | 111 ± 5.5 | 94.3 ± 2 | 121 ± 2.4 |
| CC(C)NCC(O)COc1ccc(CCOCC2CC2)cc1.Cl (stereo not given) [Betaxolol HCl] | 132 ± 2.2 | 134 | 107 ± 34 | 107 | 87 ± 6.8 | 149 | 74.2 ± 1.6 | 101 ± 15 | 117 ± 1.3 |
| CC(=CC(=O)OCCCCCCCCC(=O)O)CC1OCC(CC2OC2C(C)C(C)O)C(O)C1O (stereo not given) [Mupirocin] | 97.5 ± 17 | 129 | 86.5 ± 23 | 90.6 | 89.6 ± 9.9 | 101 | 84.2 ± 3.4 | 81.9 ± 12 | 113.3 ± 0.3 |
| CCCCCCCCCCCCCCCCO [1-Hexadecanol] | 108 ± 3.9 | 95.9 | 97.8 ± 12 | 95.2 | 107 ± 84 | 109 | 67.1 ± 5.9 | 94.2 ± 11 | 84.7 ± 8.4 |
| Cc1c(N(C)C)c(=O)n(-c2ccccc2)n1C [Amidopyrine] | 99.1 ± 16 | 118 | 94.5 ± 19 | 93.2 | 76.33 ± 0.62 | 97.5 | 97.8 ± 7.1 | 117 ± 37 | 122 ± 8.5 |
| CCCCCCOC(=O)N=C(N)c1ccc(NCc2nc3cc(C(=O)N(CCC(=O)OCC)c4ccccn4)ccc3n2C)cc1 | 94.2 ± 9.6 | 124 | 105 ± 7.4 | 111 | 118 ± 7.9 | 107 | 91.9 ± 7.3 | 107 ± 32 | 116 ± 11 |
| Cc1ccc(C2OC(CO)C(O)C(O)C2O)cc1Cc1ccc(-c2ccc(F)cc2)s1 (stereo not given) [Canagliflozin] | 114 ± 6.5 | 150 | 55.8 ± 27 | 108 | 77.3 ± 21 | 124 | 76 ± 9.2 | 65.5 ± 51 | 110 ± 5.9 |
| COc1cc(C2Oc3cc(C4Oc5cc(O)cc(O)c5C(=O)C4O)ccc3OC2CO)ccc1O (stereo not given) [Silymarin] | 111 ± 32 | 129 | 102 ± 19 | 89.4 | 127 ± 3.3 | 116 | 107.79 ± 0.095 | 93.6 ± 18 | 91.7 ± 2 |

Reference: the supplement of paper PMC6992640
